# In PubChem BioAssay (NCATS):
# Results filed as inconclusive are left out. Entries that show only a call come without a potency. A number with no mark means an inactive call. Activity calls are given as the source filed them. Calls come from the whole dose curve; as a rule, active = well fitted cell-killing curve with a large enough effect; inconclusive = small, poorly fitted or top-dose-only effect, or effect the other way; inactive = flat fitted curve, though single readings scatter.
# Columns and labels:
# Assay in all cases: Primary qHTS to identify gynecologic anti-cancer compounds using libraries of approved drugs and bioactive compounds (AID 1345084); note: nearly all actives have a fitted effect of over 55% in size
# [1] = system: C33A; conditions: Gynecologic cancer cell panel viability, ATPlite luminescence, 48 h; series mostly up to 57.5 µM
# Method in brief: (§1)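 ATP-based viability (ATPlite), 1,000 cells/well, 16 h pre-incubation, 48 h compound at 37 C, 5% CO2, 15 min RT before read.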
# [2] = system: CAOV3; conditions: Gynecologic cancer cell panel viability, ATPlite luminescence, 48 h; series mostly up to 57.5 µM
# Method in brief: as §1
# [3] = system: CASKI; conditions: Gynecologic cancer cell panel viability, ATPlite luminescence, 48 h; series mostly up to 57.5 µM
# Method in brief: as §1
# [4] = system: HeLa; conditions: Gynecologic cancer cell panel viability, ATPlite luminescence, 48 h; series mostly up to 57.5 µM
# Method in brief: as §1
# [5] = system: Hek293T; conditions: Gynecologic cancer cell panel viability, ATPlite luminescence, 48 h, control line for the selectivity index; series mostly up to 57.5 µM
# Method in brief: as §1
# [6] = system: JEG-3; conditions: Gynecologic cancer cell panel viability, ATPlite luminescence, 48 h; series mostly up to 57.5 µM
# Method in brief: as §1
# [7] = system: OV90; conditions: Gynecologic cancer cell panel viability, ATPlite luminescence, 48 h; series mostly up to 57.5 µM
# Method in brief: as §1
# [8] = system: Es-2; conditions: Gynecologic cancer cell panel viability, ATPlite luminescence, 48 h; series mostly up to 57.5 µM
# Method in brief: as §1
# Potency is the fitted concentration of half-maximal effect.
structure (smiles),measurement,setting,value
O=C(CNC(=O)c1cccc(C(F)(F)F)c1)N[C@@H]1CCN(Cc2ccc(Cl)cc2)C1,Potency,[1],inactive
same,Potency,[2],inactive
same,Potency,[3],inactive
same,Potency,[4],inactive
same,Potency,[5],inactive
same,Potency,[6],inactive
same,Potency,[7],inactive
C=CC(=O)N1CCCN(c2cc(NCCC(=O)O)nc(-c3ccccn3)n2)CC1,Potency,[1],inactive
same,Potency,[2],inactive
same,Potency,[3],inactive
same,Potency,[4],inactive
same,Potency,[5],inactive
same,Potency,[6],inactive
C#CC(=O)N(c1ccc(OC)cc1OC)C(C(=O)NCC(=O)OCC)c1cccs1 (stereo not given),Potency,[1],5.01 µM (active)
same,Potency,[2],1.78 µM (active)
same,Potency,[3],22.4 µM (active)
same,Potency,[8],1.41 µM (active)
same,Potency,[6],15.8 µM (active)
COc1ccc([C@H]2OC[C@H]3O[C@@H](O[C@H]4[C@@H]2NC[C@@H]4O)[C@H](O)[C@H]3O)cc1,Potency,[1],7.08 µM (active)
same,Potency,[2],2.82 µM (active)
same,Potency,[3],5.01 µM (active)
same,Potency,[8],4.47 µM (active)
same,Potency,[5],3.16 µM (active)
same,Potency,[6],5.01 µM (active)
CC(=O)Nc1cccc(-c2csc(Nc3cc(C)ccn3)n2)c1,Potency,[1],inactive
same,Potency,[2],inactive
same,Potency,[3],inactive
same,Potency,[4],inactive
same,Potency,[6],inactive
same,Potency,[7],inactive
CC(=O)O[C@@H]1[C@H](O[C@@H]2O[C@@H](CO)[C@H](O)[C@H]2O)[C@@H](O[C@@H]2O[C@@H](C)[C@H](O[C@@H]3OC[C@@H](O)[C@H](O)[C@H]3O)[C@@H](O)[C@H]2O)[C@H](OC(=O)[C@]23CCC(C)(C)C[C@H]2C2=CCC4[C@@]5(C)CC[C@H](O[C@@H]6O[C@H](C(=O)O)[C@@H](O)[C@H](O)[C@H]6O[C@@H]6O[C@H](CO)[C@H](O)[C@H](O)[C@H]6O)[C@@](C)(C=O)C5CC[C@@]4(C)[C@]2(C)C[C@H]3O)O[C@@H]1C (stereo not given in full),"activity change, negative = cytotoxicity",[1],-10.4% [at 6.55 µM]
same,"activity change, negative = cytotoxicity",[2],-10.3% [at 6.55 µM]
same,"activity change, negative = cytotoxicity",[3],-9.38% [at 6.55 µM]
same,"activity change, negative = cytotoxicity",[4],10% [at 6.55 µM]
same,"activity change, negative = cytotoxicity",[6],6.34% [at 6.55 µM]
O=C(Nc1ccn(Cc2ccc(O)cc2C(F)(F)F)n1)c1c(F)cccc1F,Potency,[1],inactive
same,Potency,[2],inactive
same,Potency,[3],inactive
same,Potency,[8],inactive
same,Potency,[5],inactive
same,Potency,[6],inactive
same,Potency,[7],inactive
Cc1c(C2=CCN(C(=O)N(C)C(C)C)CC2)nnn1-c1cccnc1F,Potency,[1],inactive
same,Potency,[2],inactive
same,Potency,[3],inactive
same,Potency,[8],inactive
same,Potency,[5],inactive
same,Potency,[6],inactive
same,Potency,[7],inactive
c1ccc(-c2ccc(CNc3nc(-c4ccccn4)nnc3-c3ccccc3)cc2)cc1,Potency,[1],12.6 µM (active)
same,Potency,[2],8.91 µM (active)
same,Potency,[3],11.2 µM (active)
same,Potency,[8],17.8 µM (active)
same,Potency,[6],inactive
same,Potency,[7],7.08 µM (active)
CC(=O)O[C@H]1CC(C)(C)CC2[C@]13CO[C@@]21CCC2[C@@]4(C)CC[C@H](O[C@@H]5OC[C@H](O[C@@H]6O[C@H](CO)[C@@H](O)[C@H](O)[C@H]6O[C@@H]6OC[C@@H](O)[C@H](O)[C@H]6O)[C@H](O)[C@H]5O[C@@H]5O[C@H](CO)[C@@H](O)[C@H](O)[C@H]5O)[C@@](C)(CO)C4CC[C@@]2(C)[C@]1(C)C[C@H]3O (stereo not given in full),"activity change, negative = cytotoxicity",[1],-17.3% [at 11.6 µM]
same,"activity change, negative = cytotoxicity",[2],-0.697% [at 11.6 µM]
same,"activity change, negative = cytotoxicity",[3],-20.7% [at 11.6 µM]
same,"activity change, negative = cytotoxicity",[4],-3.76% [at 11.6 µM]
same,"activity change, negative = cytotoxicity",[6],-9.1% [at 11.6 µM]
Clc1ncoc1-c1c[nH]c2ccccc12,Potency,[1],inactive
same,Potency,[2],inactive
same,Potency,[3],inactive
same,Potency,[8],inactive
same,Potency,[5],inactive
same,Potency,[6],inactive
same,Potency,[7],inactive
C=C1C(=O)OC2/C=C(\C)CC/C=C(\C=O)C(OC)C(OC(=O)C(C)CC)C12 (stereo not given),Potency,[1],inactive
same,Potency,[2],inactive
same,Potency,[3],inactive
same,Potency,[4],inactive
same,Potency,[6],inactive
same,Potency,[7],inactive
CCOC(=O)c1csc(Nc2ccc(Cl)cc2)n1,Potency,[1],inactive
same,Potency,[2],inactive
same,Potency,[3],inactive
same,Potency,[4],inactive
same,Potency,[6],inactive
same,Potency,[7],inactive
Nc1ncnc2c1c(-c1ccc(Cl)cc1)nn2-c1cccc(-c2cnnn2Cc2cccc(-c3ccccc3)c2)c1,Potency,[1],inactive
same,Potency,[2],inactive
same,Potency,[3],inactive
same,Potency,[4],inactive
same,Potency,[5],inactive
same,Potency,[6],inactive
same,Potency,[7],inactive
CC(=O)O[C@H]1[C@@]2(O)C[C@H](C)[C@H](OC(=O)c3ccccc3)[C@@H]2[C@@H](OC(=O)CO)[C@]2(OC(C)=O)C[C@H]3C(=O)C(C)(C)C[C@@H]3[C@@]1(C)[C@H]2OC(C)=O,Potency,[1],inactive
same,Potency,[2],inactive
same,Potency,[3],inactive
same,Potency,[4],inactive
same,Potency,[5],inactive
same,Potency,[6],inactive
same,Potency,[7],inactive
C=C1C(=O)O[C@@H]2/C=C(/C)[C@@H](OC(C)=O)C/C=C(\C)C[C@@H](OC(=O)/C(=C/CO)CO)[C@@H]12,Potency,[1],inactive
same,Potency,[2],inactive
same,Potency,[3],inactive
same,Potency,[4],inactive
same,Potency,[6],inactive
same,Potency,[7],inactive
C=C1C(=O)O[C@@H]2[C@H]3C(C)=CC(=O)C3=C(C)[C@@H](OC(=O)/C(C)=C\C)[C@H](O)[C@@H]12,Potency,[1],inactive
same,Potency,[2],inactive
same,Potency,[3],inactive
same,Potency,[4],inactive
same,Potency,[6],inactive
same,Potency,[7],inactive
Fc1ccc(-c2nc(-c3c(F)cccc3F)[nH]c2-c2ccncc2)cc1,Potency,[1],inactive
same,Potency,[2],inactive
same,Potency,[3],inactive
same,Potency,[8],inactive
same,Potency,[5],inactive
